Among the data in PubChem BioAssay AID540364 (The Scripps Research Institute Molecular Screening Center, 2011) are activation values, retold here.

Hit rate of the full screen: of about 360,000 compounds, about 2,000 (0.56%) were called active.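 How the source made its calls: active means activation above the average of all compounds screened plus 3 SD, cutoff fixed separately per campaign (cut at about 7.5% in these data); inactive means the rest.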 For the sample, actives were picked, then their nearest neighbours and some compounds at random.

This assay can be described thus: FXN promoter activators, primary screen, cell-based, luciferase luminescence, HEK293 lucGAA850 (AID 540364).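 Further: 0% = DMSO wells and 100% = 10 µM SAHA wells.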 The note with it: HEK293 lucGAA850 FXN promoter luciferase reporter, 24 h; at 6 µM; stronger effect = higher value; percent of 10 µM SAHA response. (In general: A reporter such as luciferase makes a cellular process visible.)
`CN(C(=O)c1cccc(NC(=O)Cc2ccc(NC(=O)C3CCCN(C(=O)C4CC4)C3)cc2)c1)C1CC1` (centres undefined): the activation is 0.38% (inactive).

Turning to `O=C(N/N=C/c1ccco1)c1ccc(NC(=O)C2CC2)cc1`, the activation was 1.23% (inactive).

For `Cc1ccc(C(=O)N/C(=C/c2cccs2)C(=O)NCC2CCCO2)cc1` (centres undefined), the activation is 0.61% (inactive).

Consider `Cc1cc(NC(=O)Nc2ccccc2[N+](=O)[O-])no1`, for which the activation is 3.8% (inactive).

`COc1cccc(CNS(=O)(=O)c2cc3c(cc2C)n(C)c(=O)c(=O)n3C)c1`: the activation is -0.74% (inactive).

Take `C#CC(C)(C)NC(=O)CSc1nc2c(c(=O)n(C)c(=O)n2C)n1CCCC`: the activation was 0.86% (inactive).

Consider `CCOCCOCCC(C(=O)O)P(=O)(c1ccccc1)c1ccccc1` (centres undefined), for which the activation was -1.43% (inactive).

As for `CCOc1cc(/C=N/Nc2cc(C)nc3ccc(C)cc23)ccc1O`, the activation is -0.68% (inactive).

For the compound `COc1cccc(-c2ccc(C#N)c(SCC(=O)NCCc3ccc(Cl)cc3)n2)c1`, the activation was 1.81% (inactive).

Regarding `O=C1C=C(c2ccnc3cc(Cl)ccc23)C[C@@H](c2ccc3c(c2)OCO3)C1`, the activation was -1.07% (inactive).

As for `CC1CC2=C(CC1/C=N/NC(N)=S)C(C)(C)CCC2` (centres undefined), the activation was -2.98% (inactive).

Turning to `CN(C)c1ccc(NC(=S)N(CCc2ccccc2)C2CC(=O)N(c3c(Cl)cccc3Cl)C2=O)cc1` (centres undefined), the activation is 0.24% (inactive).

As for `COC(=O)CSc1snnc1-c1ccc(Cl)c(Cl)c1`, the activation was 2.88% (inactive).

For the compound `CC(Oc1ccccc1)C(=O)NN1Cc2ccccc2C1=N` (centres undefined), the activation is 2.03% (inactive).

Take `CC1(C)CC(=O)CC2(C1)NCC(c1ccccc1Cl)c1c2[nH]c2ccccc12` (centres undefined): the activation is -7.14% (inactive).

In the case of `O=C(NCCc1ccc(F)cc1)c1ccc2nccnc2c1`, the activation was 3.24% (inactive).

Turning to `COc1ccc(N(CC(=O)N2CCCCCC2)S(=O)(=O)c2ccccc2)cc1`, the activation is -0.03% (inactive).

On to `CCOc1ccc(CCNC(=O)C2CCN(c3ccc(N4CCOCC4)nn3)CC2)cc1OCC`, for which the activation is 2.52% (inactive).

Take `O=C(NCCN1CCOCC1)c1ccccc1N1C(=O)[C@@H]2Cc3c([nH]c4ccccc34)C(c3cccc(Cl)c3)N2C1=O` (some centres undefined): the activation is -10.6% (inactive).

On to `Cc1ccc(-c2c3c(=O)n(C)c(=O)n(C)c3cn2-n2cnnc2)cc1`, for which the activation is 10.3% (active).

On to `Cc1ccc(N=C2SCCCN2C(=O)c2cccc(N3C(=O)CCC3=O)c2)cc1Cl`, for which the activation is -0.64% (inactive).

For `Cc1ccc(S(=O)(=O)N(C)C)cc1NC(=O)C(C)OC(=O)c1ccc2ccccc2n1` (centres undefined), the activation is 0.74% (inactive).

Regarding `CC1CCC2(CC1)NC(=O)N(Cc1nnc(-c3cccs3)o1)C2=O` (centres undefined), the activation is 1.39% (inactive).

As for `CCCNC(=O)c1c(Cl)cnn1-c1ccc(C)cc1`, the activation was 7.7% (active).

As to `CCc1c(-c2ccccc2)nc(N)c(C#N)c1-c1cccs1`, the activation was 3.81% (inactive).

On to `COc1ccc(Nc2oc(-c3ccccc3Cl)nc2C#N)cc1`, for which the activation is -4.29% (inactive).

On to `O=C(NCc1cccnc1)Nc1cccc(NC(=O)NCc2cccnc2)c1F`, for which the activation is 0.81% (inactive).

For the compound `Nc1ccc(C(=O)Nc2ccccc2N)cc1`, the activation is 13.5% (active).

Consider `COc1cccc(N(C(=O)c2ccn[nH]2)C2(C(=O)Nc3c(C)cccc3C)CCCCC2)c1`, for which the activation is -6.45% (inactive).

Turning to `COc1ccc(CN2C(=O)CN=C2Nc2ccc(C)cc2C)cc1`, the activation is 2.67% (inactive).

`CCOc1ccccc1NS(=O)(=O)c1cc2c3c(c1)C(C)C(=O)N3CCC2` (centres undefined): the activation was 3.36% (inactive).

Consider `O=C(Nc1ccc(Cl)cn1)c1ccccc1-c1ccccc1`, for which the activation was 0.22% (inactive).

Regarding `CC1CCc2sc3nc(N4CCN(CCO)CC4)n4ncnc4c3c2C1` (centres undefined), the activation is 7.88% (active).

With `Oc1ccccc1-c1cc(-c2ccc(Cl)cc2)n[nH]1`, the activation is 8.31% (active).

With `C/C(Cc1ccccc1)=N\NC(=O)CNC(=O)c1ccc2c(c1)OCCO2`, the activation is -1.21% (inactive).

`COC(=O)[C@@]1(C)[C@H]2C(=O)N(Cc3ccccc3)C(=O)[C@H]2[C@H]2CN=C(SCC3CC3)N21`: the activation was 15.7% (active).

Turning to `N#Cc1ccc(CSc2ncccn2)cc1`, the activation is 2.06% (inactive).

Consider `CN(C)[C@@H]1C(=O)C(C(N)=O)=C(O)[C@@]2(O)C(=O)C3=C(O)c4c(O)ccc(Cl)c4[C@@H](O)[C@H]3C[C@@H]12`, for which the activation is 13.6% (active).

As for `O=C(Cc1ccccc1)Nc1ccc(C(=O)Nc2ccccc2C(=O)O)cc1`, the activation was -0.24% (inactive).

Take `O=C1CS(=O)CN1c1ccc(Oc2ccccc2)cc1` (centres undefined): the activation was 0.15% (inactive).

For `COCCn1c(=NC(=O)c2ccccc2[N+](=O)[O-])sc2cc(S(C)(=O)=O)ccc21`, the activation is 8.06% (active).

Consider `O=C(NC1CCCCC1)c1cc(C2CC2)on1`, for which the activation is 2.15% (inactive).

For the compound `OC(c1ccccc1)c1nc(/C=C/c2ccc(C(F)(F)F)cc2)cs1` (centres undefined), the activation is 1% (inactive).

Take `O=C(CSc1nc2[nH]c(=O)[nH]c(=O)c2s1)Nc1cccc(F)c1`: the activation is -0.65% (inactive).

For the compound `CCN(CC)C(=O)CSc1nnc(CNc2ccc(F)cc2)n1Cc1ccco1`, the activation was -2.98% (inactive).

As to `COc1ccc2cc(CCl)c(Cl)nc2c1`, the activation was 2.75% (inactive).

With `COc1ccc(NC(=O)CC2C(=O)OCC3CCCCN32)cc1Cl` (centres undefined), the activation was 3.58% (inactive).

Regarding `O=[N+]([O-])c1ccccc1OCCCCN1CCCCC1`, the activation was 1.12% (inactive).

As to `O=C1COc2ccc(C(=O)COC(=O)c3cccnc3Cl)cc2N1`, the activation was 1.97% (inactive).

As to `CCN(C[C@H]1N[C@@](CC)(C(=O)OC)[C@H]2C(=O)N(Cc3ccccc3)C(=O)[C@@H]12)S(=O)(=O)c1ccc(C(F)(F)F)cc1`, the activation was 15.9% (active).

For `CCCCNC(=O)N(O)C1N(/N=C/c2ccccc2O)C(=S)SC1(C)C` (centres undefined), the activation is 14.4% (active).

`COC(=O)c1ccc(NC(=O)C23CC4CC(C2)CC(n2cnc(Cl)n2)(C4)C3)cc1`: the activation was 2.12% (inactive).

Regarding `CCOC(=O)c1ccc(-c2ccc3ncnc(N(C)Cc4sccc4C)c3c2)o1`, the activation was 4.4% (inactive).

For `O=C(CC1NCCNC1=O)Nc1cc(Cl)cc(Cl)c1` (centres undefined), the activation is 1.12% (inactive).
